Assay outcomes deposited in PubChem BioAssay by several laboratories.
An excerpt weighted towards active compounds, which were near 0.82% of everything screened.
eLon inh – inhibitors of E. coli Lon protease, primary screen, biochemical, fluorescence polarization | P0A9M0 | purified E. coli Lon protease | inhibition, % at 7.94 µM | 360,000 tested, 0.42% active | AID 602123, 2011; in the data active = inhibition above about 13%, passing the limit was not always enough;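 note: 0% = enzyme with probe and DMSO and 100% = no enzyme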
RTF Ca sens act – cardiac RTF calcium sensitivity activators, primary screen, biochemical, IANBD-TnC fluorescence, EC20 calcium. Troponin I, cardiac muscle (Homo sapiens) + Troponin T, cardiac muscle (Homo sapiens) + …. activation, % at 7.2 µM. 340,000 tested, 0.24% active. IANBD-labeled TnC RTF fluorescence at EC20 calcium; 0% EC20 calcium, 100% full calcium;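 active = activation above the mean over all tested compounds plus 3 SD, cut at about 30% in these data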;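 note: rise in fluorescence read as greater calcium sensitivity of cardiac thin filaments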
Keap1 Nrf2 FP – Keap1-Nrf2 protein-protein interaction inhibitors, primary screen, biochemical, fluorescence polarization, single point. 340,000 tested, 0.15% active. inhibition, % at 9.4 µM. Kelch-like ECH-associated protein 1 (Homo sapiens), Q14145. Keap1 Kelch-Nrf2 peptide fluorescence polarization, 1536-well; in the data active = inhibition above about 12%;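 note: human Keap1 Kelch domain with fluorescein labeled Nrf2 9mer peptide probe; 0% = neutral control wells and 100% = peptide positive control; higher means more block of Keap1 binding to Nrf2 peptide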
Target sequence (Q14145 whole entry, looked up, the tested form may be a part): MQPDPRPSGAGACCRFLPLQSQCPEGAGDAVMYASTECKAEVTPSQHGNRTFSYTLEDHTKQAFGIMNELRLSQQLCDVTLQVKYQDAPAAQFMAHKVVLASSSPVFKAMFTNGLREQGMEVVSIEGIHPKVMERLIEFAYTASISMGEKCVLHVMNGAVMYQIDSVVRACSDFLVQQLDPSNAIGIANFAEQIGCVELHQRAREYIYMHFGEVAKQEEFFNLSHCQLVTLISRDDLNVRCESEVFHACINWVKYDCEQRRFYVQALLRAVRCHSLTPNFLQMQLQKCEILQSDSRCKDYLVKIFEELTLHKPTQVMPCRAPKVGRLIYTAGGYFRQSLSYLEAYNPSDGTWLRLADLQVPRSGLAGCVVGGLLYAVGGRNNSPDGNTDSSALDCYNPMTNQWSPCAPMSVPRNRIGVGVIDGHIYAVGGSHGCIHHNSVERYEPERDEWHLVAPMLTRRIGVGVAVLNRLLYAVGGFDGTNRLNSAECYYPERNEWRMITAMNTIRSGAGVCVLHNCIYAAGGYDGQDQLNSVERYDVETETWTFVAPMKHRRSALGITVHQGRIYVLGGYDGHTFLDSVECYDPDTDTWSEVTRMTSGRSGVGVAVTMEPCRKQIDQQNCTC
C-LANA FP – inhibitors of KSHV C-LANA binding to DNA, primary screen, biochemical, fluorescence polarization, FAM-LBS DNA, MBP-C-LANA, single point; Kaposi's sarcoma herpesvirus LANA C-terminal domain (residues 932-1162) DNA binding; inhibition, % at 9 µM; 340,000 tested, 0.078% active;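 active = highest replicate inhibition at or above 60% at 9 µM, even if other replicates fall short; inactive = all replicates below 60% inhibition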;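 note: 0% = neutral control wells and 100% = 4 µM acridine orange control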
RTF Ca sens inh – cardiac RTF calcium sensitivity inhibitors, primary screen, biochemical, IANBD-TnC fluorescence, EC70 calcium; Troponin I, cardiac muscle (Homo sapiens) + Troponin T, cardiac muscle (Homo sapiens) + …; inhibition, % at 7.15 µM; 340,000 tested, 0.12% active; IANBD-labeled cardiac RTF, Ca2+ fluorescence;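 active = inhibition above the mean inhibition of all tested compounds plus 3 SD, cut at about 17% in these data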;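 note: assay run at fixed EC70 calcium of 1.6 mM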
* hit, by the source's call; i = inactive; ? = inconclusive; . = no result given; + = active, no number.

SMILES	eLon inh	RTF Ca sens act	Keap1 Nrf2 FP	C-LANA FP	RTF Ca sens inh
O=S(=O)(NC1c2cccc3cccc(c23)C1N1CCNCC1)c1ccc(Cl)cc1 (stereo not given)	2.9	-1.3	-3.2	-0.2	3.6
CC(=O)c1ccc(C(=O)Nc2sc3c(c2C(N)=O)CCN(Cc2ccccc2)C3)cc1	i	102.3*	-4.0	8.7	-160.5
Cc1ccccc1NC(=O)C1CCN(C2=NS(=O)(=O)c3ccccc32)CC1	-6.8	7.5	0.9	61.2*	-4.9
CCCN1C(=O)/C(=C/c2c(N3CCNC(=O)C3CC(=O)OCC)nc3c(C)cccn3c2=O)SC1=S (stereo not given)	-425.8	129.9*	-131.8	-9.8	-301.7
O=C1/C(=C/C=C/c2ccccc2)Oc2c1ccc(O)c2CN1CCN(CCO)CC1	-91.1	42.8*	-33.1	4.0	-55.9
CCCOC(=O)c1cc(-c2ccc(/C=C3/C(=O)N(C)C(=O)C(C#N)=C3C)o2)ccc1Cl	-50.7	0.6	-5.5	1.8	3.4
CCC(=O)N(Cc1cc2ccc(C)cc2n2nnnc12)C1CCCCC1	-3.2	3.1	-0.6	1.5	6.8
COc1ccc2nc3ccccc3nc2c1NC(=O)c1ccc(Cl)cc1Cl	-7.2	360.7*	-15.2	1.1	-35.2
N#CC(C#N)=C1C=C2C=C(N3CCOCC3)CCC2CC1 (stereo not given)	i	+	-102.5	-17.1	i
C[C@@H]1CN([C@@H](C)CO)C(=O)c2cc(NS(C)(=O)=O)ccc2O[C@@H](C)CCCCO[C@H]1CN(C)Cc1ccc2c(c1)OCO2	-0.1	.	.	.	.
COc1cccc(/C=N/NC(=O)CCn2c3ccccc3c3ccccc32)c1	2.9	-0.7	-4.4	-0.8	-6.7
COc1ccc(CNC(=O)C(C#N)c2nc3ccccc3nc2N2CCCC2)cc1 (stereo not given)	-34.9	51.3*	4.7	18.1	-404.9
O=C(N/N=C/c1ccc(N2CCOCC2)cc1)c1ccccc1OCCOc1ccccc1	-2.9	.	-18.8	9.1	.
C/C(=N/NC(=O)c1ccncc1)c1cc2ccc(O)cc2oc1=O	i	+	-76.3	74.7*	-402.6
O=C1S/C(=C/c2ccc(N3CCOCC3)o2)C(=O)N1Cc1ccc(F)cc1	-129.7	72.1*	-7.3	-0.6	-51.0
O=C(Nc1cccc([N+](=O)[O-])c1)Nc1cccc([N+](=O)[O-])c1	10.4	0.3	-3.3	-1.0	-17.0
O=C(CSc1nnc(Cc2cc(=O)[nH]c(=O)[nH]2)n1-c1ccc(F)cc1)N1CCCCC1	14.4*	1.0	-0.1	7.6	3.1
Cn1c(N)c(C(=O)CSc2nc(C3CC3)n(-c3ccccc3)n2)c(=O)n(C)c1=O	-5.1	-4.3	0.9	-0.6	-6.6
Nc1ccc(C(=O)N/N=C/c2cn(Cc3ccc(F)cc3)c3ccccc23)cc1	2.0	-6.1	4.3	0.4	2.3
Cc1ccc(S(=O)(=O)N[C@H](C(=O)Oc2ccc3c(C(F)(F)F)cc(=O)oc3c2)c2ccccc2)cc1	19.8*	2.8	0.4	11.5	-13.5
CCc1ccc[n+](-c2[nH]c(=O)sc2/C=N/N=C(\N)[O-])c1	-1.4	-9.5	-0.3	-1.4	1.4
CCOC1(C)OCC(=O)[C@]2(CCC3C4CCC5=CC(=O)C=CC5(C)C4C(=O)CC32C)O1 (stereo not given in full)	1.6	-3.7	2.3	1.5	3.9
CCN(CC)c1ccc(-c2sc(Nc3ccccc3)n[n+]2-c2ccc(F)cc2)cc1	-175.9	30.6*	-16.0	4.7	-24.7
COc1ccc(-c2ccc(C(=O)N3CCN(C)CC3)c3occc23)c(C)c1	-1.5	.	.	.	.
C[n+]1ccc(/C=C/c2ccc(Br)cc2)cc1	0.8	0.8	1.6	-0.1	-0.7
SMILES	eLon inh	RTF Ca sens act	Keap1 Nrf2 FP	C-LANA FP	RTF Ca sens inh
CN(C)c1ccc(/C=C(/C#N)C(=O)NCc2ccccc2)o1	i	69.5*	-19.0	3.2	-97.8
CCCCCNCc1ccc(Cl)cc1	-8.1	-1.0	0.9	0.0	-3.9
CCN(CC)c1ccc(C=Nc2cc(C)ccc2C)c(O)c1	-4.7	20.5	-1.4	-1.0	-6.3
CCOC(=O)c1c2c3c(cccc3[nH]c1=O)C(=O)c1ccccc1-2	-2.1	0.4	-1.1	1.9	-5.3
CCCc1nn(C)c(C(=O)Nc2cccc(C)c2)c1Cl	24.0	-0.8	-2.2	1.4	-0.4
CC(=O)Nc1ccc(C(=O)Nc2ccc(S(=O)(=O)N3CCCCC3)cc2)cc1	-1.5	-7.0	-3.3	-1.2	-4.1
COC(=O)c1c(NC(=O)COC(=O)Cn2cnc3ccccc32)sc2c1CCCC2	6.7	-16.2	-3.5	-1.8	-0.9
O=C(C1=C(O)C(=O)N(CCc2ccccc2)C1c1ccncc1)c1cc2ccccc2o1 (stereo not given)	-3.7	6.1	-1.5	0.7	1.1
O=C(CSc1nnc(-c2ccc(Cl)cc2)o1)N1CCOCC1	1.3	-7.1	0.1	-2.1	-6.3
Cc1ccc(S(=O)(=O)/N=C2/NC(=O)/C(=C\c3cc(Br)cc(Br)c3O)S2)cc1	-87.9	63.3*	-73.6	-16.2	-91.7
N#Cc1cc(C(=O)c2cc(F)ccc2O)cn(-c2nccs2)c1=O	-261.4	53.9*	-66.4	8.6	-74.8
CC1=Nc2ccccc2/C1=C\c1nc(-c2ccc(C(F)(F)F)cc2)oc1O	-152.0	155.9*	-0.2	4.0	-44.6
COc1cc2c(cc1OC)C(c1cccc([N+](=O)[O-])c1)N(C(=O)CCC(=O)O)CC2 (stereo not given)	2.3	0.4	-3.2	-1.0	-0.1
COc1cccc(COC(=O)C2CCN(S(=O)(=O)c3ccc(C)cc3C)CC2)c1OC	4.2	2.8	0.1	-2.7	7.0
COCCCN1C(=O)C(=O)/C(=C(/O)c2ccc(S(=O)(=O)N3CCCCC3)cc2)C1c1ccc(O)cc1 (stereo not given)	-12.9	-3.0	-3.6	-0.5	-0.3
Cn1cc(/C=C2\SC(=S)N(NC(=O)c3ccccc3)C2=O)c2ccccc21	-91.7	70.2*	-3.8	-0.2	-62.1
Cc1ccc(S(=O)(=O)OCC(=O)Nc2ccc(C(=O)O)c(O)c2)cc1	27.5	-6.3	-4.8	62.3*	-10.3
C[C@@H]1CN([C@@H](C)CO)C(=O)c2cc(NC(=O)C3CCCCC3)ccc2O[C@@H](C)CCCCO[C@@H]1CN(C)C(=O)CCCN(C)C	-1.3	.	.	.	.
COc1ccc(CNC(=O)C2CCN(C(=O)[C@@H]3Cc4ccccc4CN3)CC2)cc1	3.5	-3.5	1.2	-1.8	4.7
S=c1c2c(nc3nc[nH]n13)CCC2	9.8	1.7	-2.2	62.8*	-11.6
CC(C)(C)N1C(=O)Cc2c1nc(N)c1c(N)nc(N3CCCCC3CO)c(C#N)c21 (stereo not given)	49.7*	6.5	-13.3	0.5	4.7
CC(=O)c1cc2c(s1)-c1cc(F)ccc1OC2	4.2	-6.0	-5.8	-0.5	-3.5
CC(C)(C)c1ccc(C(=O)n2cnc3ccccc32)cc1	6.4	49.6*	-3.6	7.3	-1.1
NC(=S)N=Nc1c(O)cc(O)c2[nH]c(=O)ccc12	10.8	-1.4	15.5*	23.6	11.6
O=C1c2cccc3c(N4CCCCC4)ccc(c23)C(=O)N1c1ccc(O)cc1	-52.6	115.5*	?	11.7	-194.4
CCOC(=O)c1c(-c2ccc(C)cc2)csc1NC(=O)/C(C#N)=C/c1ccc(O)c(OC)c1	-125.3	49.2*	6.8	6.9	-32.6
